The values below come from article PMC5540273 (PLoS ONE, 2017).

Test systems include ABL2; ACVR1B; ACVR1; ACVR2A; ACVR2B; ACVRL1; ADCK4; AKT1; AKT2; AKT3; ALK; ANKK1; AURKA; AURKB.
Holding throughout (conditions): concentration: 1 μM, replicates: in singlicate; n = 1
In a further assay the test system is T1, ADCK3.
T1 construct: gene CABC1

A further assay concerns T2, AMPK-alpha1.
T2 construct: gene PRKAA1

The subject of the next assay is T3, AMPK-alpha2.
T3 construct: gene PRKAA2

In a further assay the test system is T4, ARK5.
T4 construct: gene NUAK1

A further assay has as its system T5, ASK1.
T5 construct: gene MAP3K5

The next assay has as its system T6, ASK2.
T6 construct: gene MAP3K6
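Also: KINOMEscan kinase panel screen.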

On to `COc1ccc(NC(=O)Nc2ccc(C)c(-c3ccc(C(=O)Nc4ccncc4)cc3)c2)cc1` [GSK1398475], for which the “%Inh” value in the assay with ABL2 was 12%; with ACVR1B, 0%; in the assay with ACVR1, 43%; with ACVR2A it was 0%; in the assay on ACVR2B it was 0%; in the assay with ACVRL1, 0%. For the same molecule, the “%Inh” value with ADCK3 is recorded as 19%; in the assay on ADCK4 it was 34%; in the assay on AKT1, 0%; in the assay on AKT2, 0%; with AKT3, 0%; with ALK it was 18%. The “%Inh” value came out at 0% in the assay on AMPK-alpha1; 0% in the assay with AMPK-alpha2; 10% in the assay with ANKK1; 0% in the assay with ARK5; 4% in the assay with ASK1; 0% with ASK2. In addition, the “%Inh” value was 4% with AURKA and 0% in the assay on AURKB.
For the molecule `Nc1nc(-c2cccnc2)c(-c2ccnc3ccccc23)s1` [GW684083], the “%Inh” value was 12% with ABL2; 10% in the assay with ACVR1B; 32% in the assay on ACVR1; 0% in the assay with ACVR2A; 0% in the assay on ACVR2B; 12% with ACVRL1. Further, the “%Inh” value with ADCK3 came to 24%; in the assay on ADCK4, 45%; in the assay on AKT1, 0%; in the assay on AKT2, 1%; in the assay with AKT3 it was 0%; in the assay with ALK it was 22%. Moreover, the “%Inh” value amounted to 23% in the assay on AMPK-alpha1; 20% with AMPK-alpha2; 5% in the assay with ANKK1; 0% with ARK5; 0% with ASK1; 10% in the assay on ASK2. In addition, the “%Inh” value amounted to 0% in the assay with AURKA and 7% with AURKB.
`CCn1c(-c2ccncc2)nc2cnccc21` [SB-735216]: the “%Inh” value in the assay on ABL2 is listed as 0%; in the assay with ACVR1B, 14%; in the assay on ACVR1, 40%; in the assay with ACVR2A, 0%; in the assay on ACVR2B, 4%; with ACVRL1, 0%. In addition, the “%Inh” value turned out to be 15% with ADCK3; 6% in the assay with ADCK4; 0% in the assay on AKT1; 0% in the assay on AKT2; 0% in the assay with AKT3; 6% in the assay with ALK. Also, the “%Inh” value in the assay with AMPK-alpha1 worked out at 0%; in the assay with AMPK-alpha2 it was 5%; in the assay on ANKK1, 21%; in the assay with ARK5, 8%; in the assay with ASK1, 0%; in the assay on ASK2, 20%. Further, the “%Inh” value is reported as 7% in the assay on AURKA and 29% in the assay with AURKB.
Consider `Cc1ccc(NC(=O)c2cccc(C#N)c2)cc1-c1ccc(C(=O)Nc2ccncc2)cc1` [GSK1398463], for which the “%Inh” value turned out to be 54% in the assay with ABL2; 0% with ACVR1B; 18% in the assay on ACVR1; 0% in the assay with ACVR2A; 0% in the assay on ACVR2B; 2% in the assay with ACVRL1. Also, the “%Inh” value in the assay with ADCK3 was determined as 18%; in the assay on ADCK4 it was 6%; in the assay with AKT1 it was 0%; with AKT2, 0%; in the assay on AKT3, 0%; in the assay with ALK, 31%. Further, the “%Inh” value in the assay on AMPK-alpha1 came out at 0%; in the assay with AMPK-alpha2, 15%; in the assay with ANKK1, 0%; in the assay with ARK5 it was 33%; in the assay on ASK1, 3%; in the assay with ASK2, 8%. The entries for the “%Inh” value in the assay with AURKA and in the assay on AURKB were 7% and 12%, respectively.
As for `COC(=O)c1c(-c2ccccc2)c2cc(Cl)ccc2c(=O)n1Cc1ccc(S(C)(=O)=O)cc1`, the “%Inh” value in the assay with ABL2 was determined as 18%; in the assay with ACVR1B it was 0%; with ACVR1 it was 0%; in the assay with ACVR2A, 0%; with ACVR2B, 0%; in the assay on ACVRL1, 0%. Further, the “%Inh” value with ADCK3 is 17%; in the assay with ADCK4, 0%; in the assay with AKT1 it was 9%; with AKT2, 3%; in the assay with AKT3 it was 0%; in the assay with ALK it was 8%. The “%Inh” value worked out at 7% in the assay with AMPK-alpha1; 0% with AMPK-alpha2; 0% in the assay on ANKK1; 19% in the assay on ARK5; 6% in the assay with ASK1; 6% in the assay with ASK2. Besides, the “%Inh” value in the assay with AURKA turned out to be 4%; in the assay on AURKB, 12%.
As for `O=C(Nc1n[nH]c2nc(-c3ccco3)c(Br)cc12)c1ccc(CN2CCCC2)cc1.O=C(O)[C@H](O)[C@@H](O)C(=O)O` [SB-742352], the “%Inh” value is given as 0% with ABL2; 0% with ACVR1B; 24% in the assay on ACVR1; 0% with ACVR2A; 0% with ACVR2B; 0% with ACVRL1. In addition, the “%Inh” value in the assay with ADCK3 came out at 0%; in the assay with ADCK4, 0%; with AKT1, 0%; in the assay on AKT2, 0%; in the assay on AKT3, 8%; with ALK, 0%. Moreover, the “%Inh” value is recorded as 0% in the assay with AMPK-alpha1; 8% with AMPK-alpha2; 0% in the assay on ANKK1; 0% in the assay with ARK5; 0% in the assay on ASK1; 0% in the assay with ASK2. The “%Inh” value with AURKA and with AURKB was 0% in each case.
In the case of `Fc1cccc(COc2ccc(Nc3ncnc4nn5ccccc5c34)cc2Cl)c1` [GW689066], the “%Inh” value in the assay with ABL2 came out at 1%; in the assay on ACVR1B it was 0%; in the assay with ACVR1, 0%; in the assay on ACVR2A, 0%; with ACVR2B, 0%; in the assay on ACVRL1, 0%. Moreover, the “%Inh” value with ADCK3 was determined as 5%; in the assay on ADCK4, 42%; with AKT1 it was 0%; with AKT2 it was 3%; in the assay on AKT3, 0%; with ALK it was 26%. Besides, the “%Inh” value came out at 0% with AMPK-alpha1; 0% with AMPK-alpha2; 0% in the assay on ANKK1; 11% in the assay with ARK5; 8% in the assay on ASK1; 0% with ASK2. In addition, the “%Inh” value in the assay with AURKA and with AURKB was 0% throughout.
In the case of `Oc1ccc2ncnc(Nc3ccc(OCc4ccccc4)cc3)c2c1` [GI262866], the “%Inh” value with ABL2 is on record as 7%; in the assay on ACVR1B it was 0%; in the assay on ACVR1, 0%; with ACVR2A, 0%; in the assay on ACVR2B it was 9%; in the assay with ACVRL1, 0%. The “%Inh” value in the assay on ADCK3 was 0%; in the assay with ADCK4 it was 0%; in the assay on AKT1, 0%; in the assay with AKT2 it was 9%; in the assay on AKT3, 0%; in the assay with ALK, 21%. In addition, the “%Inh” value in the assay on AMPK-alpha1 is on record as 4%; with AMPK-alpha2 it was 0%; in the assay with ANKK1 it was 0%; with ARK5 it was 15%; in the assay on ASK1 it was 0%; in the assay with ASK2 it was 7%. For the same molecule, the figures for the “%Inh” value in the assay with AURKA and with AURKB were 0% and 21%, respectively.
With `CC(C)(C)OC(=O)NC1CCCN(c2cc(-c3ccc4c(N)n[nH]c4c3)nc(N)n2)C1` (centres unmarked) [GSK2286096], the “%Inh” value in the assay with ABL2 was determined as 6%; in the assay with ACVR1B, 0%; in the assay on ACVR1, 0%; in the assay with ACVR2A, 0%; in the assay on ACVR2B, 0%; in the assay on ACVRL1 it was 0%. Also, the “%Inh” value in the assay on ADCK3 was 8%; in the assay with ADCK4 it was 5%; in the assay with AKT1, 0%; in the assay with AKT2 it was 0%; in the assay with AKT3, 0%; in the assay on ALK it was 36%. For the same molecule, the “%Inh” value came to 0% in the assay with AMPK-alpha1; 0% in the assay with AMPK-alpha2; 7% in the assay on ANKK1; 19% in the assay with ARK5; 0% in the assay with ASK1; 0% with ASK2. For the same molecule, the figures for the “%Inh” value with AURKA and with AURKB were 52% and 66%, respectively.
On to `Clc1cc(Nc2ncnc3cc[nH]c23)ccc1OCc1ccccn1`, for which the “%Inh” value is reported as 0% with ABL2; 28% in the assay with ACVR1B; 10% in the assay with ACVR1; 0% in the assay on ACVR2A; 0% with ACVR2B; 5% in the assay with ACVRL1. Besides, the “%Inh” value in the assay with ADCK3 is 9%; in the assay with ADCK4, 3%; in the assay with AKT1 it was 10%; in the assay with AKT2, 19%; in the assay on AKT3, 5%; in the assay with ALK, 0%. Moreover, the “%Inh” value is reported as 20% with AMPK-alpha1; 0% with AMPK-alpha2; 20% with ANKK1; 0% in the assay on ARK5; 5% in the assay on ASK1; 0% in the assay on ASK2. Besides, the results for the “%Inh” value in the assay on AURKA and in the assay on AURKB were 35% and 13%, respectively.
